Among the test systems are PIK3C2G; PIK3CA; PIK3CB; PIK3CD; PIK3CG; PIKFYVE; PIM1; PIM2; PIM3.
Holding throughout (details): concentration: 1 μM, replicates: in singlicate; n = 1
The next assay concerns T1, PIK4CB.
T1 construct: gene PI4KB
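Note: KINOMEscan kinase panel screen.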

Consider `CNc1nccc(-c2ccc3c(N)n[nH]c3c2)n1` [GSK2206003], for which the “%Inh” value is 1% with PIK3C2G; 0% in the assay with PIK3CA; 0% with PIK3CB; 0% with PIK3CD; 17% in the assay on PIK3CG; 0% in the assay with PIK4CB. Also, the “%Inh” value with PIKFYVE is listed as 0%; in the assay on PIM1, 18%; in the assay with PIM2 it was 0%; in the assay with PIM3 it was 13%.
As to `CN(c1ccc2c(c1)nc(NCc1ccccc1)n2C)c1ccnc(Nc2ccc(CS(C)(=O)=O)cc2)n1.Cl` [GW811603], the “%Inh” value was 0% in the assay with PIK3C2G; 0% in the assay with PIK3CA; 41% in the assay on PIK3CB; 0% with PIK3CD; 29% in the assay on PIK3CG; 26% with PIK4CB. The “%Inh” value in the assay with PIKFYVE is 50%; in the assay with PIM1 it was 0%; in the assay on PIM2, 0%; with PIM3, 0%.
With `COc1cc(Nc2nccc(N3CCC(NC(=O)Nc4ccc5c(c4)OCO5)C3)n2)cc(OC)c1OC` (centres unmarked) [GSK1379766], the “%Inh” value in the assay on PIK3C2G came out at 0%; in the assay with PIK3CA, 3%; with PIK3CB it was 0%; in the assay on PIK3CD, 50%; in the assay with PIK3CG, 13%; in the assay on PIK4CB it was 80%. In addition, the “%Inh” value came to 10% in the assay on PIKFYVE, 0% in the assay on PIM1, 0% with PIM2 and 0% in the assay with PIM3.
In the case of `Cn1cc(-c2ccc3c(c2)CCN3C(=O)Cc2cc(F)cc(F)c2F)c2c(N)ncnc21` [GSK2634140], the “%Inh” value in the assay on PIK3C2G is 0%; in the assay on PIK3CA, 0%; in the assay with PIK3CB it was 62%; with PIK3CD, 0%; in the assay on PIK3CG, 7%; in the assay on PIK4CB, 0%. Besides, the “%Inh” value was 0% in the assay on PIKFYVE, 12% with PIM1, 0% with PIM2 and 0% in the assay with PIM3.
In the case of `Cc1nn2c(=O)cc(N3CCO[C@H](C)C3)nc2n1Cc1cccc(Cl)c1Cl` [GSK2373693], the “%Inh” value came to 89% in the assay with PIK3C2G; 23% with PIK3CA; 0% in the assay with PIK3CB; 100% in the assay with PIK3CD; 94% in the assay on PIK3CG; 11% in the assay with PIK4CB. In addition, the “%Inh” value is 8% in the assay with PIKFYVE, 10% with PIM1, 0% in the assay on PIM2 and 0% in the assay on PIM3.
`O=C(Nc1n[nH]c2nc(-c3cccc(O)c3)ccc12)C1CC1` [SB-711805]: the “%Inh” value amounted to 16% with PIK3C2G; 0% in the assay with PIK3CA; 0% in the assay on PIK3CB; 0% in the assay on PIK3CD; 17% in the assay with PIK3CG; 12% in the assay on PIK4CB. Further, the “%Inh” value in the assay on PIKFYVE turned out to be 15%; in the assay with PIM1 it was 11%; in the assay on PIM2, 81%; in the assay with PIM3 it was 10%.
With `CCn1c(-c2nonc2N)nc2c(-c3ccccc3)ncc(OCCCN)c21.O=C(O)C(F)(F)F.O=C(O)C(F)(F)F` [GSK260205], the “%Inh” value in the assay on PIK3C2G came out at 9%; with PIK3CA it was 0%; with PIK3CB, 0%; in the assay on PIK3CD, 1%; in the assay on PIK3CG it was 0%; in the assay on PIK4CB, 0%. For the same compound, the “%Inh” value in the assay with PIKFYVE is 98.8%; in the assay with PIM1, 62%; in the assay on PIM2, 2%; in the assay on PIM3, 44%.
On to `Cn1cc(-c2cnc(N)c3c(-c4ccc5c(c4)CCN5C(=O)Cc4ccccc4)csc23)cn1` [GSK2593074], for which the “%Inh” value is listed as 35% in the assay on PIK3C2G; 8% in the assay on PIK3CA; 0% in the assay with PIK3CB; 0% in the assay on PIK3CD; 3% in the assay on PIK3CG; 100% with PIK4CB. For the same compound, the “%Inh” value in the assay with PIKFYVE was determined as 0%; with PIM1, 0%; in the assay with PIM2 it was 15%; with PIM3, 1%.
As for `Cc1ccc(NC(=O)c2ccc(Cl)c(Cl)c2)cc1-c1ccc(C(=O)Nc2ccncc2)cc1` [GSK1398460], the “%Inh” value in the assay with PIK3C2G stood at 0%; in the assay with PIK3CA, 3%; with PIK3CB, 69%; with PIK3CD it was 0%; with PIK3CG it was 0%; with PIK4CB, 3%. The “%Inh” value with PIKFYVE was 0%; with PIM1 it was 0%; with PIM2 it was 0%; with PIM3, 3%.
Turning to `N#CC1(c2cccc(C(=O)Nc3cccc(Oc4ccc5nc(NC(=O)C6CC6)sc5n4)c3)c2)CC1`, the “%Inh” value in the assay with PIK3C2G, in the assay on PIK3CA, with PIK3CB, in the assay on PIK3CD, in the assay on PIK3CG and in the assay on PIK4CB was 0% each time. The “%Inh” value with PIKFYVE is reported as 0%; with PIM1 it was 0%; with PIM2 it was 17%; with PIM3, 7%.
For the compound `O=C(O)C(F)(F)F.O=c1[nH]ccc2nc(N[C@@H]3CCNC3)nc(Nc3ccc4c(c3)S(=O)(=O)CC4)c12` [GSK2181306], the “%Inh” value with PIK3C2G was 23%; in the assay with PIK3CA it was 9%; in the assay with PIK3CB, 100%; in the assay with PIK3CD, 34%; in the assay with PIK3CG, 86%; in the assay with PIK4CB, 0%. Moreover, the “%Inh” value is 0% in the assay on PIKFYVE, 89% in the assay on PIM1, 96.6% with PIM2 and 99% with PIM3.
As to `Nc1ncc(-c2ccc3nccc(-c4ccncc4)c3c2)cc1S(=O)(=O)N1CCCCC1` [GSK1693850], the “%Inh” value is 99.8% in the assay with PIK3C2G; 100% in the assay with PIK3CA; 96.9% in the assay with PIK3CB; 100% in the assay with PIK3CD; 100% in the assay on PIK3CG; 95.9% in the assay with PIK4CB. Besides, the “%Inh” value in the assay with PIKFYVE is 0%; in the assay with PIM1, 8%; with PIM2 it was 0%; with PIM3, 0%.
For the compound `CN(c1ccc(NC(=O)Nc2cccc(Cl)c2)cc1)c1ccnc(N)n1.Cl` [GW830707], the “%Inh” value amounted to 11% in the assay on PIK3C2G; 0% in the assay with PIK3CA; 20% with PIK3CB; 48% in the assay with PIK3CD; 0% in the assay on PIK3CG; 3% in the assay on PIK4CB. In addition, the “%Inh” value was determined as 0% in the assay on PIKFYVE, 0% in the assay with PIM1, 11% in the assay with PIM2 and 3% with PIM3.
Take `NCCC(NC(=O)c1cc(Br)c(-c2ccnc3[nH]ccc23)s1)c1ccccc1.O=C(O)C(F)(F)F.O=C(O)C(F)(F)F` (centres unmarked) [GSK1307810]: the “%Inh” value with PIK3C2G amounted to 0%; with PIK3CA, 0%; in the assay with PIK3CB, 6%; in the assay with PIK3CD it was 7%; in the assay with PIK3CG, 2%; in the assay with PIK4CB, 8%. The “%Inh” value in the assay on PIKFYVE is 9%; in the assay with PIM1, 66%; in the assay on PIM2 it was 95.5%; in the assay on PIM3 it was 45%.
In the case of `CN(C)CCNS(=O)(=O)c1ccc(-c2ccnc3[nH]ccc23)cc1` [GSK977620], the “%Inh” value with PIK3C2G is 0%; with PIK3CA it was 0%; in the assay on PIK3CB it was 0%; with PIK3CD, 9%; in the assay with PIK3CG, 8%; in the assay on PIK4CB, 0%. Besides, the “%Inh” value in the assay with PIKFYVE was 0%; in the assay with PIM1 it was 1%; in the assay with PIM2 it was 0%; in the assay on PIM3 it was 0%.
Turning to `Cc1ccccc1CC(=O)N1CCc2cc(-c3cn(C)c4ncnc(N)c34)ccc21` [GSK2603346], the “%Inh” value was 0% in the assay with PIK3C2G; 0% in the assay on PIK3CA; 0% in the assay on PIK3CB; 25% in the assay with PIK3CD; 0% in the assay on PIK3CG; 0% with PIK4CB. Besides, the “%Inh” value in the assay on PIKFYVE, in the assay on PIM1, in the assay with PIM2 and in the assay with PIM3 was 0% throughout.
For the compound `O=C1NC(=O)C(c2ccccc2Cl)=C1Nc1cccc(Cl)c1` [SB-342409], the “%Inh” value in the assay on PIK3C2G, with PIK3CA, with PIK3CB, in the assay with PIK3CD, in the assay on PIK3CG and in the assay on PIK4CB was 0% throughout. Moreover, the “%Inh” value with PIKFYVE, in the assay on PIM1, in the assay on PIM2 and in the assay on PIM3 was 0% each time.

The values above are taken from publication PMC5540273 (PLoS ONE, 2017).
